Laboratory results: PubChem BioAssay AID1441 (NMMLSC, 2008)
Hit rate of the full screen: of about 220,000 compounds, about 830 (0.38%) were called active. The full list was thinned out, with actives kept by preference. Unmarked numbers belong to inactive results. How the calls were made is not given here.

The compounds below were run against Regulator of G-protein signaling 16 (Homo sapiens) + Guanine nucleotide-binding protein G(o) subunit alpha (Homo sapiens) (UniProt O15492+P09471) (assay: RGS16-Galphao interaction inhibitors and enhancers – biochemical, human proteins, multiplexed bead flow cytometry, primary screen (AID 1441;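 further: Galphao activated by GDP with aluminum fluoride before binding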)). Conditions: bead-based flow cytometry RGS16-Galphao binding, fluorescence; at 10 µM; actives lie on both sides.
Regulator of G-protein signaling 16 (Homo sapiens) + Guanine nucleotide-binding protein G(o) subunit alpha (Homo sapiens), sequence (O15492 whole entry, looked up): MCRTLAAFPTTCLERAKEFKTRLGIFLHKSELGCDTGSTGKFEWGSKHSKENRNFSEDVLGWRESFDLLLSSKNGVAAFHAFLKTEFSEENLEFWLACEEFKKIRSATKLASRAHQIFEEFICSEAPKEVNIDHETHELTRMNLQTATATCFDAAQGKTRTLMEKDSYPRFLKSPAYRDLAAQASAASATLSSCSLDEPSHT
Regulator of G-protein signaling 16 (Homo sapiens) + Guanine nucleotide-binding protein G(o) subunit alpha (Homo sapiens), sequence (P09471 whole entry, looked up): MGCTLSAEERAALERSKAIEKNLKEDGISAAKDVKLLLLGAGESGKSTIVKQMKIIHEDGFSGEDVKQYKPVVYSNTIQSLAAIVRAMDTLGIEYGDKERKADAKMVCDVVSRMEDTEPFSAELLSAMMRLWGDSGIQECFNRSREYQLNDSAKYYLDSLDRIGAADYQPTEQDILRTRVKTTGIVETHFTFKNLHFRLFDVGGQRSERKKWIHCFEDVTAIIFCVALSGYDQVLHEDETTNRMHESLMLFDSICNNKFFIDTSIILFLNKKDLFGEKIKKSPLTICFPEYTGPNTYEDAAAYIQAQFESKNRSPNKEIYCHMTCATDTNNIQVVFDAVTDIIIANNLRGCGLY
Cc1ccc(SCC2=NNC(=O)C2)cc1 showed a binding response (% of control) of 110%.
COC(=O)[C@H]1Cc2cnoc2C[C@]1(C)C(=O)O gave a binding response (% of control) of 104%.
For O=C(CN1CCN(c2ccc(Cl)cc2)CC1)N1CCCC1, the binding response (% of control) was 101%.
With Cc1cc(OCCN2CCCC2)cc(C(C)C)c1 the binding response (% of control) was 93.3%.
Work on COC(=O)c1c(C)[nH]c(C)c1-c1ccc([N+](=O)[O-])cc1 yielded a binding response (% of control) of 85.3%.
CCCn1nnnc1NC(=O)COc1ccc(Cl)cc1C was tested, and the binding response (% of control) was 2.27% (active).
With N#Cc1ccc(CSc2nnc3ccccn23)cc1 the binding response (% of control) was 101%.
Compound Nc1c(N(CCO)C(=O)C2CCCCC2)c(=O)[nH]c(=O)n1Cc1ccccc1 has a binding response (% of control) of 86.5%.
CC(C)(C)NC(=O)COC(=O)c1cc(Cl)ccc1[N+](=O)[O-] showed a binding response (% of control) of 100%.
O=C(OCc1ccc(Br)cc1)c1cccc(-c2nnc(-c3ccccc3)o2)c1 was tested, and the binding response (% of control) was 102%.
COc1ccc(-c2nn(-c3ccccc3)cc2C(=O)Nc2nccs2)cc1OC was tested, and the binding response (% of control) was 24.6% (active).
Compound CC(=O)Nc1cccc(-c2nc3ccccc3s2)c1C has a binding response (% of control) of 108%.
With CC(=O)NCCn1c(SCC(=O)Nc2ccc(C)cc2)nc2ccccc2c1=O the binding response (% of control) was 197%.
COc1ccccc1-n1c(=S)[nH]c2c(sc(=S)n2-c2ccc(C)cc2C)c1=O gave a binding response (% of control) of 94.4%.
CCSc1ccccc1C(=O)NCc1ccc(OC)cc1 was tested, and the binding response (% of control) was 98.1%.
CN1CCN(C(=O)C2C3C=CC(C3)C2C(=O)O)CC1 (stereo not given) showed a binding response (% of control) of 102%.
NS(=O)(=O)c1cccc(NC(=O)CSc2nc3ccccc3n2-c2ccccc2)c1 was tested, and the binding response (% of control) was 105%.
In the case of COc1cc2[nH]c(=S)n(Cc3ccc(F)cc3)c(=O)c2cc1OC, the binding response (% of control) is reported as 76.9%.
With COC(=O)C1=C(Nc2ccc(C)cc2)C=C(C)C(C(=O)OC)C1c1ccc(F)cc1 (stereo not given) the binding response (% of control) was 109%.
With O=C(Cc1cccs1)Nc1cccc(-c2nc3ccccc3[nH]2)c1 the binding response (% of control) was 97.3%.
Compound O=C(O)c1ccccc1C(=O)Nc1ccccc1[N+](=O)[O-] has a binding response (% of control) of 96.6%.
O=C(COc1ccc(Cl)cc1)N1CCN(c2cccc(C(F)(F)F)c2)CC1 gave a binding response (% of control) of 107%.
O=S(=O)(c1ccccc1)N(CC(O)CN1CCCCC1)c1ccccc1 (stereo not given) was tested, and the binding response (% of control) was 96.4%.
COc1ccc(-n2c(SCC(=O)OC(C)C)nnc2-c2ccccn2)cc1 was tested, and the binding response (% of control) was 242% [activator] (active).
Cn1c(=O)c2c(n(Cc3ccccc3)c1=O)NC(=O)C2CC(=O)N1CCc2ccccc2C1 (stereo not given) was tested, and the binding response (% of control) was -1.02% (active).
Work on CC(C)c1nc(CNC(=O)CC2C(=O)NCCN2Cc2ccoc2)cs1 (stereo not given) yielded a binding response (% of control) of 105%.
N#Cc1c(N2CCCCC2)nc(N)c2c(N)nc(SCC(=O)O)cc12 gave a binding response (% of control) of 114%.
CSc1sc(C(=O)NNC(=O)c2ccc(Cl)cc2)c2c1C=CCC2 was tested, and the binding response (% of control) was 92.2%.
Work on CC(NC(=O)C1CCC(CNc2c(N3CCOCC3)c(=O)c2=O)CC1)c1ccccc1 (stereo not given) yielded a binding response (% of control) of 99.6%.
CCOc1ccccc1NC(=O)c1cc(S(=O)(=O)N2CCC3(CC2)OCCO3)ccc1F was tested, and the binding response (% of control) was 4.15% (active).
O=C(Nc1ccccc1)c1cc2ccccc2[nH]1 was tested, and the binding response (% of control) was 13.8% (active).
CSCC[C@H](NC(=O)CCCn1nnc2ccccc2c1=O)C(=O)O gave a binding response (% of control) of 104%.
CCOC(=O)CSc1nc2c(c(=O)n(C)c(=O)n2C)n1Cc1ccccc1F was tested, and the binding response (% of control) was 102%.
For S=c1[nH]nc(-c2cc(-c3ccccc3)n[nH]2)n1/N=C/c1c2ccccc2cc2ccccc12, the binding response (% of control) was 97.7%.
In the case of Cc1ccc(C)c(OCC(=O)N2CCN(C(=O)c3ccco3)CC2)c1, the binding response (% of control) is reported as 24.4% (active).
Compound O=C(Cn1cnc2cc([N+](=O)[O-])ccc2c1=O)NC(=O)NCc1ccccc1 has a binding response (% of control) of 112%.
C/C(=N\OCC(=O)Nc1ccc(Br)cc1)c1cccs1 was tested, and the binding response (% of control) was 99.8%.
Work on CC(=O)N1N=C(c2ccncc2)OC1(Cc1ccccc1)Cc1ccccc1 yielded a binding response (% of control) of 96.5%.
In the case of O=C(CSc1cccc[n+]1[O-])c1ccc(-c2ccccc2)cc1, the binding response (% of control) is reported as 104%.
Nc1ccc(C(=O)OCC(=O)NC2CCS(=O)(=O)C2)cc1[N+](=O)[O-] (stereo not given) was tested, and the binding response (% of control) was -10.3% (active).
In the case of COc1ccccc1-n1c(-c2cc(-c3ccco3)[nH]n2)n[nH]c1=S, the binding response (% of control) is reported as -1.14% (active).
In the case of CN(c1ccccc1)c1ccc(/C=c2\s/c(=C(/C#N)C(=O)C(C)(C)C)n(Cc3ccco3)c2=O)cc1, the binding response (% of control) is reported as 551% [activator] (active).
In the case of O=C(NCc1ccccc1)c1ccc(S(=O)(=O)Nc2cccc(C(F)(F)F)c2)cc1, the binding response (% of control) is reported as 80.9%.
Compound CCOc1c(Nc2cccc(Cl)c2)c(=O)c1=O has a binding response (% of control) of 119%.
Compound Cn1nc(C(C)(C)C)c([N+](=O)[O-])c1C(N)=O has a binding response (% of control) of 98.6%.
In the case of O=C(NCc1ccccc1)c1ccc(CNc2c(N3CCCC3)c(=O)c2=O)cc1, the binding response (% of control) is reported as 102%.
COc1ccc(/C=N/n2nnnc2N)cc1OC gave a binding response (% of control) of 125%.
CCN1CCN(C(=O)/C=C\C(=O)O)CC1 gave a binding response (% of control) of 101%.
COc1ccc(-c2ccc(CNCCCN3CCOCC3)o2)cc1Cl gave a binding response (% of control) of 98.4%.
In the case of CCOc1ccc(NC(=O)CSc2nc3ccccc3c(=O)n2Cc2cccs2)cc1, the binding response (% of control) is reported as -1.24% (active).
CCN(CC)S(=O)(=O)c1cccc(-c2n[nH]c(=S)n2/N=C/c2ccc(C(=O)OC)cc2)c1 was tested, and the binding response (% of control) was 334% [activator] (active).
In the case of COc1ccc(-c2nn(-c3ccccc3)cc2/C=N/Nc2ccccn2)cc1OC, the binding response (% of control) is reported as 112%.
NC(=O)CC(NC(=O)Cc1cccc2ccccc12)c1ccc(NCc2cc(F)ccc2F)c([N+](=O)[O-])c1 (stereo not given) gave a binding response (% of control) of 100%.
O=C1C2C3C=CC(C3)C2C(=O)N1c1ccc(S(=O)(=O)Nc2nccs2)cc1 (stereo not given) showed a binding response (% of control) of 93.2%.
In the case of O=C(CSc1nnc(-c2cccs2)n1Cc1ccccc1)N1CCc2ccccc2C1, the binding response (% of control) is reported as 101%.
N/C(=N\OC(=O)CCc1ccccc1)c1cccnc1 showed a binding response (% of control) of 105%.
Work on Nc1ccc(OCC(O)C[n+]2ccc(CCS(=O)(=O)[O-])cc2)cc1 (stereo not given) yielded a binding response (% of control) of 97.6%.
For COc1cc(/C=C/C(=O)N2c3ccccc3Sc3ccc(C(F)(F)F)cc32)cc(OC)c1OC, the binding response (% of control) was 97%.
For C=CCn1c(Cn2nnc3ccccc32)nnc1SCC(=O)N/N=C/c1cc(Br)cc(OC)c1O, the binding response (% of control) was -35.2% (active).
Work on Cn1c(CCCOc2ccc(Cl)cc2Cl)n[nH]c1=S yielded a binding response (% of control) of 101%.
With O=C(COC(=O)c1ccncc1)c1ccccc1 the binding response (% of control) was 104%.
Compound Cc1ccc(N2C(=O)C(Cc3ccccc3)NC2=S)cc1 (stereo not given) has a binding response (% of control) of 102%.
In the case of C/C(=N/N1CCN(Cc2cccc3ccccc23)CC1)c1cccnc1, the binding response (% of control) is reported as 104%.
For O=C(CCNc1n[nH]c(=O)[nH]c1=O)N/N=C\c1ccc(Br)cc1, the binding response (% of control) was 100%.
In the case of COc1cccc(C2Nc3cccc4cccc(c34)N2)c1, the binding response (% of control) is reported as 106%.
